Reference: PubChem BioAssay (Tox21)
Several values for one entry are separate records, joined by “and”; a condition that tells them apart may be missing. Equal entries are not always repeated. Inconclusive results are not listed. Activity calls are given as the source filed them. Unless noted, calls come from the whole dose curve; as a rule, active = well fitted curve in the direction sought with a large enough effect in the repeat runs; inconclusive = weak or mixed curves; inactive = no such curve, though single readings can be large; an effect the other way counts as inactive or inconclusive.

Key:
[1] = qHTS assay to identify small molecule antagonists of the thyroid receptor (TR) signaling pathway - cell viability counter screen (AID 743064); note: nearly all actives have a fitted effect of over 50% in size
Method in brief: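 Counter screen for cytotoxicity: compound plus T3 (1 nM final) on GH3.TRE-Luc cells, 23.5 h at 37 °C, then fluorescence viability readout with CellTiter-Fluor.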

[2] = qHTS assay to identify small molecule antagonists of the thyroid receptor (TR) signaling pathway (AID 743065); note: nearly all actives have a fitted effect of over 55% in size
Method in brief: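 GH3.TRE-Luc rat pituitary cells carrying two TR response elements driving luciferase were plated for 4 h, given compound plus 1 nM T3 (final), and incubated 23.5 h at 37 C. ONE-Glo luminescence measured reporter inhibition; CellTiter-Fluor fluorescence tracked cytotoxicity.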

[3] = system: thyroid hormone receptor (rat, GH3 cells); test: qHTS assay to identify small molecule agonists of the thyroid receptor (TR) signaling pathway (AID 743066; calls by dose curve)
[4] = target: Estrogen receptor (Homo sapiens) (UniProt P03372); test: qHTS assay to identify small molecule antagonists of the estrogen receptor alpha (ER-alpha) signaling pathway (AID 743069; active = well fitted curve in the direction sought with a large enough effect in the signal ratio in the repeat runs, not every such curve was filed as active; the % refers to the signal ratio)
Method in brief: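 Screening used a UAS-driven beta-lactamase reporter integrated into HEK293 cells expressing ER-alpha, stimulated with 17beta-estradiol alongside test compounds over 18 hr at 37C; signal came from LiveBLAzer B/G FRET fluorescence.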

[5] = qHTS assay to identify small molecule antagonists of the estrogen receptor alpha (ER-alpha) signaling pathway - cell viability counter screen (AID 743074; calls by dose curve; note: nearly all actives have a fitted effect of over 45% in size)
[6] = target: Estrogen receptor (Homo sapiens) (UniProt P03372); test: qHTS assay to identify small molecule agonists of the estrogen receptor alpha (ER-alpha) signaling pathway (AID 743075; calls by dose curve)
[7] = target: Estrogen receptor (Homo sapiens) (UniProt P03372); test: qHTS assay to identify small molecule agonists of the estrogen receptor alpha (ER-alpha) signaling pathway using the BG1 cell line (AID 743079); conditions: BG1Luc4E2 cells, ERE-luciferase agonist, 22 h; note: nearly all actives have a fitted effect of over 20% in size; note: potency is the fitted concentration of half-maximal effect
[8] = qHTS assay to identify small molecule antagonists of the estrogen receptor alpha (ER-alpha) signaling pathway using the BG1 cell line (AID 743080; calls by dose curve;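 note: BG1 cells stimulated with 17beta-estradiol alongside compound; nearly all actives have a fitted effect of over 25% in size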)
Method in brief: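 BG1-Luc-4E2 cells (endogenous full-length ER-alpha, 4xERE luciferase) hormone-starved 5 days in charcoal-stripped FBS, plated 4,000/well for 24 h, then compound plus 17beta-estradiol for 21.5 h at 37 C; ONE-Glo luminescence read.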

[9] = qHTS assay to identify small molecule antagonists of the estrogen receptor alpha (ER-alpha) signaling pathway using the BG1 cell line - cell viability counter screen (AID 743081);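 note: compound given together with 17beta-estradiol as the ER stimulus; nearly all actives have a fitted effect of over 45% in size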
Aromatase (Homo sapiens) = Aromatase (Homo sapiens) (UniProt P11511); test: qHTS assay to identify aromatase inhibitors (AID 743083); note: nearly all actives have a fitted effect of over 55% in size
[10] = qHTS assay to identify aromatase inhibitors - cell viability counter screen (AID 743084);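 note: cells stimulated with testosterone during compound exposure; nearly all actives have a fitted effect of over 55% in size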
[11] = target: Aryl hydrocarbon receptor (Homo sapiens) (UniProt P35869); test: qHTS assay to identify small molecule that activate the aryl hydrocarbon receptor (AhR) signaling pathway (AID 743085);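 note: HG2L7.5c1 human HepG2 liver cells with stably integrated DRE-driven firefly reporter; nearly all actives have a fitted effect of over 15% in size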
Method in brief: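 Measured in HG2L7.5c1 cells: CellTiter-Fluor signal (30 min incubation, 37C) for viability, then luciferase luminescence (30 min, room temperature). Compound contact time was 24 h at 37C, following a 5 h pre-incubation.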

[12] = qHTS assay to identify small molecule that activate the aryl hydrocarbon receptor (AhR) signaling pathway - cell viability counter screen (AID 743086);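 note: HepG2 liver cells carrying the AhR DRE luciferase reporter; nearly all actives have a fitted effect of over 45% in size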
Method in brief: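 HepG2-AhR-luc (HG2L7.5c1) cells, 4000/well, were preincubated 5 h at 37C, exposed to compound in qHTS format for 24 hr at 37C, then given CellTiter-Fluor for 30 min; viability was read as fluorescence in the reporter wells.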

[13] = target: Peroxisome proliferator-activated receptor gamma (Homo sapiens) (UniProt P37231); test: qHTS assay to identify small molecule agonists of the peroxisome proliferator-activated receptor gamma (PPARg) signaling pathway (AID 743094; active = well fitted activation curve with a large enough effect in the signal ratio in the repeat runs, not every such curve was filed as active; the % refers to the signal ratio)
Method in brief: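 HEK293H PPARg-bla cells, 5 h settle at 37C/5% CO2; compound (DMSO) 17 h, 37C; B/G FRET substrate 1 h RT; fluorescence intensity read-out. qHTS format.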

[14] = qHTS assay to identify small molecule antagonists of the peroxisome proliferator-activated receptor gamma (PPARg) signaling pathway - cell viability counter screen (AID 743194); conditions: Potency: co-treated with 50 nM rosiglitazone; note: nearly all actives have a fitted effect of over 55% in size
Method in brief: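 PPARg-UAS-bla HEK293H cells were plated, rested 5 h at 37 C, then treated with compounds plus rosiglitazone (50 nM final) for 17 h at 37 C; viability was then read by CellTiter-Glo luminescence after 30 min at room temperature.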

[15] = qHTS assay for small molecule agonists of the antioxidant response element (ARE) signaling pathway (AID 743202; active = well fitted activation curve with a large enough effect in the signal ratio in the repeat runs, not every such curve was filed as active; the % refers to the signal ratio)
Method in brief: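 Steps: seed ARE-bla HepG2 cells (2,000/well); incubate 5 h at 37 C; add compounds by pin tool; incubate 16 h at 37 C; add FRET substrate; read fluorescence after 2 h at RT.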

[16] = qHTS assay for small molecule agonists of the antioxidant response element (ARE) signaling pathway - cell viability counter screen (AID 743203; calls by dose curve; note: nearly all actives have a fitted effect of over 55% in size)
Method in brief: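 Luminescence read-out (CellTiter-Glo, 30 min at room temperature) measured cell viability in the same wells as the ARE beta-lactamase reporter. HepG2 ARE-bla cells were treated with compounds for 16 hrs at 37C/5% CO2.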

[17] = qHTS assay for small molecule activators of the heat shock response signaling pathway - cell viability counter screen (AID 743209); note: nearly all actives have a fitted effect of over 50% in size
Method in brief: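 HSE-bla HeLa; 1500 cells/well; overnight 37 C, 5% CO2; compound 5 h 37 C; LiveBLAzer B/G substrate 2.5 h RT; CellTiter-Glo 30 min RT; luminescence.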

[18] = qHTS assay for small molecule activators of the heat shock response signaling pathway (AID 743210; active = well fitted activation curve with a large enough effect in the signal ratio in the repeat runs, with a control signal flat, not every such curve was filed as active; the % refers to the signal ratio;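 note: HeLa cells with beta-lactamase reporter driven by heat shock elements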)
Method in brief: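 Activation of heat shock element-controlled beta-lactamase expression is measured in HeLa cells by LiveBLAzer FRET fluorescence, with compound exposure lasting 5 h at 37 C and substrate loading 2.5 h at room temperature.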

[19] = target: Peroxisome proliferator-activated receptor gamma (Homo sapiens) (UniProt P37231); test: qHTS assay to identify small molecule antagonists of the peroxisome proliferator-activated receptor gamma (PPARg) signaling pathway (AID 743191; calls by dose curve; note: nearly all actives have a fitted effect of over 30% in size)
Method in brief: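 GeneBLAzer PPARg UAS-bla HEK293H cells carrying a UAS-driven beta-lactamase reporter were plated at 3000 cells/well, preincubated 5 h at 37C, then given compound for 17 h at 37C; LiveBLAzer B/G FRET substrate was read after 1 h at room temperature.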
% is set by controls: 0 for no effect and ±100 for the full control effect.

Estrogen receptor (Homo sapiens), sequence (P03372 whole entry, looked up): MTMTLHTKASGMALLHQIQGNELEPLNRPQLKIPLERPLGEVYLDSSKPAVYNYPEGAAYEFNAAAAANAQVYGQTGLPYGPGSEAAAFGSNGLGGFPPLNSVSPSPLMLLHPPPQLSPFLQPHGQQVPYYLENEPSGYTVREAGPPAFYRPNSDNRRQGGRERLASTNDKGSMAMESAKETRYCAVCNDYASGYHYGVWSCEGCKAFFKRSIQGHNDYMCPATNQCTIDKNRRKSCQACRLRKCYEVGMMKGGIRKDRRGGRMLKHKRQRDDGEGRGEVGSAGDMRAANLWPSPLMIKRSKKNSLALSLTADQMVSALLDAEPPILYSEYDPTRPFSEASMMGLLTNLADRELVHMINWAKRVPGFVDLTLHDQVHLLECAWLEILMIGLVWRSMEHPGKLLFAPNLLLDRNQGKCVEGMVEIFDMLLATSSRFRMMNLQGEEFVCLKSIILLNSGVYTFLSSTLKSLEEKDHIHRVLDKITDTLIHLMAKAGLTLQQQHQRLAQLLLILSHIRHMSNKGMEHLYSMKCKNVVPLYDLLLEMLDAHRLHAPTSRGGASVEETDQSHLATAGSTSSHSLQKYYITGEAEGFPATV
Peroxisome proliferator-activated receptor gamma (Homo sapiens), sequence (P37231 whole entry, looked up): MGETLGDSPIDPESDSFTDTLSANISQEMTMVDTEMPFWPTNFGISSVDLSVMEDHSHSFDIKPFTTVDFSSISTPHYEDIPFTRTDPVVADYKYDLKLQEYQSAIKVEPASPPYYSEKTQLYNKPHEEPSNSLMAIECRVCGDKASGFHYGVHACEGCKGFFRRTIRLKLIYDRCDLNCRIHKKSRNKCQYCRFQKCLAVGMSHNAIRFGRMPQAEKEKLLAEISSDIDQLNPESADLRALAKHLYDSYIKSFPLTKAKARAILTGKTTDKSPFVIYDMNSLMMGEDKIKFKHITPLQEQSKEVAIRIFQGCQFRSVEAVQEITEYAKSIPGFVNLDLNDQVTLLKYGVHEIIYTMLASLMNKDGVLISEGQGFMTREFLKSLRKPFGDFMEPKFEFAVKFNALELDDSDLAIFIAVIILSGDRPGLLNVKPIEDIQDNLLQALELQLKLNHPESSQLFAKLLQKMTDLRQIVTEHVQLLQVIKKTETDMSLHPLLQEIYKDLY
Aryl hydrocarbon receptor (Homo sapiens), sequence (P35869 whole entry, looked up): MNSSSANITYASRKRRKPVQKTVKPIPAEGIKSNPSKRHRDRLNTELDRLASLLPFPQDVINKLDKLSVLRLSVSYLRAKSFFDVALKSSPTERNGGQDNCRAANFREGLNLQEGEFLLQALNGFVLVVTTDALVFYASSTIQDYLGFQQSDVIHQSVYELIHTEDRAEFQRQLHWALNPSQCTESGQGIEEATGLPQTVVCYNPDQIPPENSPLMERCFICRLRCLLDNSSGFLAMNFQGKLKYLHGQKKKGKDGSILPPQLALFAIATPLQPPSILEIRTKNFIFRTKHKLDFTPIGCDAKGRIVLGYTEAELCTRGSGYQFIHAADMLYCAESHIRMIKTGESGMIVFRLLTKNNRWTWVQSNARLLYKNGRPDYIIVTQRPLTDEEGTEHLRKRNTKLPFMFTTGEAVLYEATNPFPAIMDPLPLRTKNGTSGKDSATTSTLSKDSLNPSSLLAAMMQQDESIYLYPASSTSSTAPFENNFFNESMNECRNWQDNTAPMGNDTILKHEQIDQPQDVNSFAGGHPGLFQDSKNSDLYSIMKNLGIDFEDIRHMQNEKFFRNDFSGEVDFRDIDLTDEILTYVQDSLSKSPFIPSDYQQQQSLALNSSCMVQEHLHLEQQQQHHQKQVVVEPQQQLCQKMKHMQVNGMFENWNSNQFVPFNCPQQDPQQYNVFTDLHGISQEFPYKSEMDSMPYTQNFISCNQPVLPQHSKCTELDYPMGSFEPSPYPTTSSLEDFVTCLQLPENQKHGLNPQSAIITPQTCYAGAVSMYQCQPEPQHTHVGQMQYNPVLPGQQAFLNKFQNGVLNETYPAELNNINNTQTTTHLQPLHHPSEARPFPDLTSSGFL
Aromatase (Homo sapiens), sequence (P11511 whole entry, looked up): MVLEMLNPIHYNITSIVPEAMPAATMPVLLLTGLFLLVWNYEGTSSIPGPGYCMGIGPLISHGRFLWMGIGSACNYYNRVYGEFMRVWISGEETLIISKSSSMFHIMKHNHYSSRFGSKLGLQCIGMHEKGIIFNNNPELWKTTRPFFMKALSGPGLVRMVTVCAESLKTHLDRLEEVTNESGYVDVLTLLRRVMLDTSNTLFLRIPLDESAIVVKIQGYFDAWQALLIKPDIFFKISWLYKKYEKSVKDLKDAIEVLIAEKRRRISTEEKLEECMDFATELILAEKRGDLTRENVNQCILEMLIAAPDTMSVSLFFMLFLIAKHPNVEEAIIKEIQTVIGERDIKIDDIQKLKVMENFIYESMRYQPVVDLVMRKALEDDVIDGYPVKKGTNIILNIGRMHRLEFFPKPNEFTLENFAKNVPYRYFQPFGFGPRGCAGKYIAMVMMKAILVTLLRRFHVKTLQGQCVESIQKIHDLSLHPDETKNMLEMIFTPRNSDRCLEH

CCOc1nc(C(Cl)(Cl)Cl)ns1
inactive: Potency [1] | Potency [2] | Potency [3] | Potency [4] | outcome [5] | Potency [6] | activation ([7]; at 70.3 µM (top of the series)) 4.23% | Potency [8] | Potency [9] | Potency (Aromatase (Homo sapiens)) | Potency [10] | Potency [11] | outcome [12] | outcome [13] | Potency [14] | Potency [15] | Potency [16] | Potency [17] | outcome [18]

CCOP(=S)(OCC)SCSc1ccc(Cl)cc1
inactive: Potency [1] | Potency [2] | Potency [3] | Potency [4] | outcome [5] | Potency [6] | Potency [8] | Potency [9] | Potency (Aromatase (Homo sapiens)) | Potency [10] | Potency [11] | outcome [12] | outcome [13] | Potency [14] | Potency [16] | Potency [17] | outcome [18]
active: Potency [7] 26.6 µM and 24.3 µM

O=[N+]([O-])c1ccc(CBr)cc1
inactive: Potency [1] | Potency [2] | Potency [3] | Potency [4] | outcome [5] | Potency [6] | activation ([7]; at 95 µM (top of the series)) 2.58% | Potency [8] | Potency [9] | Potency (Aromatase (Homo sapiens)) | Potency [10] | Potency [11] | outcome [12] | outcome [13] | Potency [16] | Potency [17] | outcome [18]

COC(=O)C(c1ccccc1)C1CCCCN1 (stereo not given)
inactive: Potency [1] | Potency [2] | Potency [3] | Potency [4] | outcome [5] | Potency [6] | activation ([7]; at 70.3 µM (top of the series)) 2.44% and -6.09% | Potency [8] | Potency [9] | Potency (Aromatase (Homo sapiens)) | Potency [10] | Potency [11] | outcome [12] | outcome [13] | Potency [19] | Potency [14] | Potency [16] | Potency [17] | outcome [18]

CS(=O)(=O)c1cc(C(F)(F)F)ccc1C(=O)c1cnoc1C1CC1
inactive: Potency [1] | Potency [2] | Potency [3] | Potency [4] | outcome [5] | Potency [6] | activation ([7]; at 70.3 µM (top of the series)) 0.699% | Potency [8] | Potency [9] | Potency (Aromatase (Homo sapiens)) | Potency [10] | Potency [11] | outcome [12] | outcome [13] | Potency [14] | Potency [15] | Potency [16] | outcome [18]

CCCSC(=O)Cl
inactive: Potency [1] | Potency [2] | Potency [3] | Potency [4] | outcome [5] | Potency [6] | activation ([7]; at 95 µM (top of the series)) 3.93% | Potency [8] | Potency [9] | Potency (Aromatase (Homo sapiens)) | Potency [10] | Potency [11] | outcome [12] | outcome [13] | Potency [14] | Potency [15] | Potency [16] | Potency [17] | outcome [18]

[Cl][Sn]([Cl])([Cl])[Cl]
inactive: Potency [1] | Potency [2] | Potency [3] | Potency [4] | outcome [5] | Potency [6] | activation ([7]; at 95 µM (top of the series)) -3.53% | Potency [8] | Potency [9] | Potency (Aromatase (Homo sapiens)) | Potency [10] | Potency [11] | outcome [12] | outcome [13] | Potency [14] | Potency [15] | Potency [16] | outcome [18]

CC(=O)C(Cl)Cl
inactive: Potency [1] | Potency [2] | Potency [3] | Potency [4] | outcome [5] | Potency [6] | activation ([7]; at 95 µM (top of the series)) 0.96% | Potency [8] | Potency [9] | Potency (Aromatase (Homo sapiens)) | Potency [10] | Potency [11] | outcome [12] | outcome [13] | Potency [19] | Potency [16] | Potency [17] | outcome [18]

O=NN1CCN(N=O)CC1
inactive: Potency [1] | Potency [2] | Potency [3] | Potency [4] | outcome [5] | Potency [6] | activation ([7]; at 70.3 µM (top of the series)) 9.64% | Potency [8] | Potency [9] | Potency (Aromatase (Homo sapiens)) | Potency [10] | Potency [11] | outcome [12] | Potency [14] | Potency [15] | Potency [16] | Potency [17]

CC(=O)CC(c1ccc(Cl)cc1)c1c(O)c2ccccc2oc1=O (stereo not given)
inactive: Potency [1] | Potency [2] | Potency [3] | Potency [4] | outcome [5] | Potency [6] | activation ([7]; at 95 µM (top of the series)) -6.05% | Potency [8] | Potency [9] | Potency (Aromatase (Homo sapiens)) | Potency [10] | Potency [11] | outcome [12] | Potency [19] | Potency [16] | Potency [17] | outcome [18]

c1cc2c(c(N3CCNCC3)c1)OCCO2
inactive: Potency [1] | Potency [2] | Potency [3] | Potency [4] | outcome [5] | Potency [6] | activation ([7]; at 70.3 µM (top of the series)) 9.1% | Potency [8] | Potency [9] | Potency (Aromatase (Homo sapiens)) | Potency [10] | Potency [11] | outcome [12] | outcome [13] | Potency [19] | Potency [14] | Potency [15] | Potency [16] | Potency [17] | outcome [18]

ClC(Cl)C(Cl)Cl
inactive: Potency [1] | Potency [2] | Potency [3] | Potency [4] | outcome [5] | Potency [6] | activation ([7]; at 95 µM (top of the series)) -0.198% | Potency [8] | Potency [9] | Potency (Aromatase (Homo sapiens)) | Potency [10] | Potency [11] | outcome [12] | outcome [13] | Potency [15] | Potency [16] | Potency [17] | outcome [18]

CCCCCCI
inactive: Potency [1] | Potency [2] | Potency [3] | Potency [4] | outcome [5] | Potency [6] | activation ([7]; at 70.3 µM (top of the series)) 1.45% | Potency [8] | Potency [9] | Potency (Aromatase (Homo sapiens)) | Potency [10] | Potency [11] | outcome [12] | outcome [13] | Potency [19] | Potency [14] | Potency [16] | Potency [17] | outcome [18]

CCC(Cl)[N+](=O)[O-] (stereo not given)
inactive: Potency [1] | Potency [2] | Potency [3] | Potency [4] | outcome [5] | Potency [6] | activation ([7]; at 95 µM (top of the series)) -4.86% | Potency [8] | Potency [9] | Potency (Aromatase (Homo sapiens)) | Potency [10] | Potency [11] | outcome [12] | outcome [13] | Potency [15] | Potency [16] | Potency [17]

O=C(O)c1ccc2[nH]cc(CCCCN3CC=C(c4ccccc4)CC3)c2c1
inactive: Potency [1] | Potency [2] | Potency [3] | Potency [4] | outcome [5] | Potency [6] | activation ([7]; at 70.3 µM (top of the series)) -2.02% | Potency [8] | Potency [9] | Potency (Aromatase (Homo sapiens)) | Potency [10] | Potency [11] | outcome [12] | outcome [13] | Potency [14] | Potency [16]
